Screens deposited in PubChem BioAssay by National Center for Advancing Translational Sciences (NCATS).
Pf Dd2 growth: blocks in vitro growth of P. falciparum Dd2; AID 1347417; P. falciparum Dd2 growth, SYBR Green, 72 h; Potency, µM (series often up to 28.9 µM), inactives show at the highest dose activity, negative = inhibition, actives largely listed as inhibitors; actives 4.3% (n = 120,000); active = well fitted inhibition curve with a large enough effect;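 also: plate controls were DMSO vehicle for no effect and reference drug for full effect; nearly all actives have a fitted effect of over 65% in size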
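Infected erythrocytes (Dd2, 0.3% parasitemia, 2.5% hematocrit final) are added to compound in RPMI-1640/Albumax II medium, grown 72 h at 37C in low oxygen, then lysed with saponin/Triton-X containing SYBR Green and read by fluorescence.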
The depositor's hits bear a star; i = inactive; [ ] = remark or other dose. Shown is part of a subset that was picked to be rich in hits. Potency is read from the fitted curve at half-maximal effect.

SMILES	Pf Dd2 growth
COc1ccc(C(=O)N2CCCC(c3nc(CCOCC4CCCC4)no3)C2)cc1F (stereo unspecified)	-24%
O=C(NC1CCCCC1)N[C@H]1[C@H](O)[C@@H](Oc2ccccc2)[C@@H]2OC[C@H]1O2	i
O=C(Nc1ccc(-c2nnc3n2CCCC3)cc1)c1cccc(Cl)c1	-78%
CCOC(=O)c1c(S(=O)(=O)N2CCC(C(=O)N3CCN(c4ccccc4F)CC3)CC2)c(C)n(C)c1C	i
COc1cccc(CN2C[C@@H]3C(=O)N(CCN4CCc5ccccc5C4)C(=O)[C@@H]3C2)c1OC	7.1µM*
CCOC(=O)CCNC(=O)N1CCC(Oc2ncccc2C(=O)N(C)C)C1 (stereo unspecified)	10%
Cc1oc2ncnc(N3CCCCC3)c2c1C(=O)NCC1CCN(Cc2cccc(F)c2)CC1	-17%
CN(C(=O)Cc1c[nH]c2ccccc12)C1CCc2nn(CC3CC3)c(=O)n2CC1 (stereo unspecified)	-21%
COc1ccc(C2Cn3nnc(-c4nc(-c5ccc(Br)cc5)no4)c3CO2)cc1 (stereo unspecified)	-19%
CCn1cc(S(=O)(=O)NC2CCc3nn(CC4CC4)c(=O)n3CC2)cn1 (stereo unspecified)	20%
NC(=O)c1ccccc1OCC(=O)N1CC(CNc2ccccc2)C2(C1)CN(c1ccccc1)C2 (stereo unspecified)	-15%
O=C(NCc1ccccc1)N1Cc2[nH]cnc2C[C@H]1c1nc(-c2ccc3c(c2)OCO3)no1	-19%
CN(C)c1ccc(CN2CCCC3(C2)C(=NC2CCCCC2)NC(=O)N3c2cc(F)cc(F)c2)cc1 (stereo unspecified)	5.6µM*
O=C(N[C@H]1[C@H](O)[C@H](O)C[C@@H]1c1ccncc1)c1ccccc1	4%[44.1 µM]
CCS(=O)(=O)Nc1ccc(C2(C(=O)Nc3cccc(F)c3C)CCCCC2)cc1	11µM*
O=C(Cn1ncc2c3ccccc3n(Cc3ccc(F)cc3)c2c1=O)NC1CCCCCC1	i
CCOCC(=O)Nc1nn(-c2ccc(F)cc2)c2cccc(N3CCOC3=O)c12	1%
CCOC(=O)C1CCN(C(=O)C2CCN(c3nnc(C)c4c(C)n(-c5ccccc5)nc34)CC2)CC1	3.2µM*
CC1CCC2(CC1)NC(=O)N(CC(=O)N(C)c1ccccc1)C2=O (stereo unspecified)	14%
COc1ccc(NC(=O)C2Cn3cccc3C(=O)N2CC(C)C)cc1 (stereo unspecified)	-9%
COc1ccccc1C(=O)Nc1ccc2ncnc(N3CCCCC3)c2c1	i
COc1cncc(Nc2cnc3ccc(-c4ccc(OC)c(OC)c4)nn23)c1	0.89µM*
CN(CC1(C)CCOCC1)C(=O)NC(C)(C)C	-20%
Cc1ccc(CNC(=O)c2ccc(Cn3c(SCc4ccccc4F)nc4cccnc43)cc2)cc1	i
Cc1ccccc1Nc1nc(-c2cccc(Cl)c2)c2c(n1)-c1ccccc1OC2	-5%
SMILES	Pf Dd2 growth
CC(C)N1C(=O)CO[C@H]2CCN(Cc3ccccc3)CC[C@@H]21	-25%[44.1 µM]
Cc1ccc(C(=O)N2CCC(n3cc(-c4nc(C(C)C)no4)nn3)C2)cc1 (stereo unspecified)	-14%
CN1CCC(Oc2ccc(NC(=O)C3(c4ccccc4)CC3)cn2)CC1	i
CN(C)c1cccc(C(=O)NC2CCN(c3cn[nH]c(=O)c3)CC2)c1	16%
CCN(CC)CCCNc1sc(S(=O)(=O)c2ccccc2)nc1S(=O)(=O)c1ccc(Cl)cc1	5.6µM*
COc1ccc(C(CC(=O)N(C)Cc2ncc(C)[nH]2)c2ccccc2)cc1 (stereo unspecified)	i
Cc1ccc(C(=O)N2CCCC3(C2)NC(=O)c2ccccc2O3)cc1 (stereo unspecified)	0%
O=C(Nc1ccc2oc(-c3ccccc3)nc2c1)C1CCN(c2cnn(Cc3ccccc3)c(=O)c2)C1 (stereo unspecified)	2.5µM*
O=C(NCCc1ccccn1)c1cc2n(n1)CC(c1ccc(Br)cc1)OC2 (stereo unspecified)	-9%
O=C(c1cccc(-n2cnnc2)c1)N1CCC[C@H]1c1nc(-c2ccncc2)no1	-1%
CC(C)(C)CC(=O)N1CCN2C(=O)c3cc(-c4ccc(Cl)cc4)ccc3NC(=O)[C@H]2C1	-22%
CCn1ncc(N2CCC(NC(=O)c3cccc(OC)c3)CC2)cc1=O	-17%
CC(=O)N(C1CC1)C1CCOC2(CCN(C(=O)NCc3ccc(F)cc3)CC2)C1 (stereo unspecified)	1%
COCCc1noc(C2Cc3ccccc3N2C(=O)Nc2ccc(C)cc2C)n1 (stereo unspecified)	i[5.79 µM]
O=C(O)c1cnc(-c2cc(NCc3ccccn3)nc3[nH]ccc23)c(Cl)c1	-3%
CN(Cc1ccccc1)C(=O)c1cc(-c2ccncc2)cn1C	-20%
Fc1ccc(-c2cnc3n2C[C@H](CNCc2ccccc2Cl)OC3)cc1	-2%[44.1 µM]
OC[C@@H]1CNC[C@H]1C1CCN(Cc2ccc(F)c(F)c2)CC1	28%
COc1cccc(-c2cc3c(ccn3CC3CCN(C)CC3)c(N3CCOCC3)n2)c1	6.3µM*
O=C(Nc1ccc(OC(F)(F)F)cc1)N1CC[C@H]2COC(=O)N2c2cc(F)ccc2C1	-22%
Cc1nn(CCCNC(=O)C2CCOc3ccccc3C2)c(C)c1Cl (stereo unspecified)	-3%
COCCNC(=O)c1coc(COc2ccc3c(c2)C(c2ccc(C)cc2)N(C(=O)C2CC2)CC3)n1 (stereo unspecified)	i
CCOc1ccc(CN2CCC(N(C(=O)CC)C3CCOCC3)CC2)cc1	i
Cc1cccc(C(=O)N2CCc3cc(CNS(=O)(=O)c4cccs4)ccc32)c1	i
Cc1ccc(C(=O)Nc2ccccc2)cc1S(=O)(=O)N1CCCC1	-20%
SMILES	Pf Dd2 growth
Cc1ccc(Cn2c(C3CCN(C(=O)c4cccc(Cl)c4)CC3)n[nH]c2=O)cc1	0%
Cc1nn(-c2ccc(C(C)(C)C)cc2)c(C)c1[C@@H]1C=C[C@@H](NC(=O)CC2(CC(=O)O)CCCC2)C1	4%
COc1ccc(CNC(=O)C[C@@H]2CCNC[C@@H]2Cc2cc(-c3ccc(C(C)(C)C)cc3)on2)cc1	-18%
CC1(C(=O)Nc2ccccc2)CCc2cnc(N3CCOCC3)nc21 (stereo unspecified)	4%[44.1 µM]
O=C(N[C@H](c1ccccn1)C1CC(O)C1)c1cccc(Cn2cccn2)c1 (stereo partly specified)	-9%
Cn1cc(CC(=O)N2CCCc3ncc(C(=O)NCc4ccoc4)cc32)c2ccccc21	i
COc1cc(F)ccc1-c1nccc2c(=O)cc(N3CCOCC3)oc12	-16%[44.1 µM]
COC(=O)c1scc(-c2ccc(C)cc2)c1S(=O)(=O)N1CCN(c2ccccc2F)CC1	11µM*
O=C1NC(=NC2CCCCC2)C2(CCN(Cc3ccccc3)C2)N1c1cc(F)cc(F)c1 (stereo unspecified)	1.8µM*
Cc1ccc(-c2nnc(Nc3cccc(Br)c3)c3ccccc23)cc1S(=O)(=O)N1CCN(C)CC1	7.9µM*
O=C(CCC1CCN(C(=O)c2ccccc2)CC1)Nc1ccccc1F	i
O=C(c1cc(F)cc(F)c1)N1CC2CC(C1)[C@H]1CCCC(=O)N1C2 (stereo partly specified)	-20%
Cc1ccc(CNCc2c(C(=O)O)n(Cc3ccc(C)cc3)c3cc(C)ccc23)cc1	-13%
CCCn1c2ccc(C)cc2c2nnc(SCCN3CCCCC3)nc21	8.9µM*
COc1ccc(OCc2nc(C3CN(C(=O)c4ccc5nc[nH]c5c4)C3)no2)cc1	-15%
COCCOCC(=O)N1CCCC(c2nn(C)c(=O)n2-c2ccccc2)C1 (stereo unspecified)	-2%
